Among the data in PubChem BioAssay (NCI) are growth values, retold here.

Each structure is given as a SMILES string. Where “and” joins values, the source holds several entries; their conditions need not be identical. Equal entries are not always repeated. About 83,000 compounds went through this panel and 20% of them were active in at least one assay; those are over-represented in the sample as a whole.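 Plates (96-well) were seeded with cells, treated with compound at one concentration, and incubated for 48 hours before percent growth was determined.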 Calls of active or inactive are those of the source. The calls were made as follows: active = growth percent below 10; inactive = the rest.

The test relates to MCF7 breast. The test is described as follows: NCI-60 one-dose screen, 48 h (100 = growth as untreated, 0 = no growth, -100 = all killed). Particulars: 10 µM unless noted.
With `CCC/C(Cl)=N\OC(=O)Nc1ccc(F)cc1`, the growth was -78.4% [100 µM] (active) and -69.5% [100 µM] (active). The result for `Cc1cc(N2CCCC2)c([N+](=O)[O-])cc1[N+](=O)[O-]` reads 65.2% [100 µM] (inactive) and 89% [100 µM] (inactive). The result for `N#CC1=C(N)OC(c2cccc([N+](=O)[O-])c2)C1(C#N)C#N` (centres undefined) reads -9.78% [100 µM] (active) and -88.5% [100 µM] (active).

Turning to `CC(C)=CCC/C(C)=C/CC/C(C)=C/CC/C(C)=C/C=C/C=C(\C)CC/C=C(\C)CC/C=C(\C)CCC=C(C)C`, the growth is 74.5% [100 µM] (inactive) and 28.2% [100 µM] (inactive). In the case of `CCOC(=O)C1(C#N)C(=O)c2cc[n+](CC[n+]3ccc4c(c3)C(=O)C(C#N)(C(=O)OCC)C4=O)cc2C1=O` (centres undefined), the growth is 88.7% [100 µM] (inactive) and 89.4% [100 µM] (inactive). The result for `N#C/C(=C\c1ccccc1)C(=O)Nc1nnc(-c2ccccc2)o1` reads 33.4% [100 µM] (inactive) and 3.23% [100 µM] (active); that for `O=c1cc(-c2ccc(O)cc2)oc2cc(O[C@@H]3O[C@H](CO)[C@@H](O)[C@H](O)[C@H]3O)cc(O)c12`, 38.3% [100 µM] (inactive) and 0.613% [100 µM] (active); that for `NNC1=N/C(=C\c2ccco2)C(Cl)=N1`, 16.5% [100 µM] (inactive) and -15.6% [100 µM] (active). The figure for `CC(=O)c1cc2c(s1)C(=O)c1scc(C(C)=O)c1C2=O` is -68.6% [100 µM] (active) and -79.8% [100 µM] (active); for `CC(C)=CCC/C(C)=C/CC/C(C)=C/CSc1ccc(Cl)cc1C(=O)O` it is -52.6% [100 µM] (active) and 17.2% [100 µM] (inactive).

In the case of `CC(=O)OCC1=C(C)C[C@H]([C@@H](COC(C)=O)C2CCC3C4C[C@H]5O[C@]56CC=CC(=O)[C@]6(C)C4CC[C@@]32C)OC1=O` (some centres undefined), the growth was -69.8% [50 µM] (active) and -84.4% [50 µM] (active).

For `O=C1N(c2ccccc2)N=C2c3ccncc3C3=NN(c4ccccc4)C(=O)C123` (centres undefined), the growth was 28.9% [100 µM] (inactive) and -33.6% [100 µM] (active). As for `Cc1ccc(/C=N/Nc2cc(C)c3ccccc3n2)s1`, the growth was -80.7% [100 µM] (active) and -40.2% [100 µM] (active). The result for `CC12CCC3c4cc(Br)c(O)c(Br)c4CCC3C1CCC2O` (centres undefined) reads 5.35% [100 µM] (active) and -48.4% [100 µM] (active); that for `COc1cc2c(cc1O)Cc1c-2[n+](C)cc2cc(OC)c(OC)cc12`, 19.5% [100 µM] (inactive) and 0.687% [100 µM] (active); that for `CC#CC#C/C=C1/C=CC2(CCCCO2)O1` (centres undefined), 53.8% [100 µM] (inactive) and 0.753% [100 µM] (active). `C#CCn1c2c(c3ccccc3c1=O)C(=O)c1ccccc1-2`: the growth is 11.6% [100 µM] (inactive) and 10.4% [100 µM] (inactive). As to `CCCn1c2c(c3ccccc3c1=O)C(=O)c1ccccc1-2`, the growth is 51.4% [100 µM] (inactive) and 17.4% [100 µM] (inactive). Turning to `CC(O)c1cc2c(s1)C(=O)c1c(C(C)O)csc1C2=O` (centres undefined), the growth is -78.4% [100 µM] (active) and -81.9% [100 µM] (active).

With `NC1=NN(c2ccccc2)C2(c3ccncc3C(=O)O)C1C(N)=NN2c1ccccc1` (centres undefined), the growth is 69.3% [100 µM] (inactive) and 90.4% [100 µM] (inactive). The figure for `CC(=O)NC(CS/N=N/c1nc[nH]c1C(N)=O)C(=O)O` (centres undefined) is 28.2% [100 µM] (inactive) and 6.86% [100 µM] (active); for `CN(C)CCNc1ccc(NCC[N+](C)(C)Cc2ccc([N+](=O)[O-])cc2)c2c1C(=O)c1ccccc1C2=O` it is 6.38% [25 µM] (active) and -100% [25 µM] (active).

On to `Cc1ccc(NC(=S)C#N)c(C)c1`, for which the growth was 48.6% [100 µM] (inactive) and -77.7% [100 µM] (active). `CCOc1cc2c(cc1O)/C(=N\N)C[C@@H]1[C@@H]2CC[C@]2(C)[C@@H](O)CC[C@@H]12`: the growth is 20.2% [100 µM] (inactive) and -66.9% [100 µM] (active).
